Experiment [1] in a line: SK-BR-3 cell growth inhibitors, pilot screen, 24 h, human (AID 572;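 active = viability at or below 10% of carrier control in both of two separate runs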;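 also: compound exposure lasted between 18 and 24 h rather than exactly 24 h; 100% = carrier-treated control wells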). Conditions: SK-BR-3 viability, CellTiter-Glo luminescence, at 10 µM, stronger effect = lower value.
Experiment [2] can be described thus: HUVEC growth inhibition – cell-based, human, primary screen (AID 575;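 active = viability at or below 30% in both replicate assays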;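 also: 100% = median of untreated cell wells with 0.1% DMSO on each plate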). Conditions: HUVEC proliferation, CellTiter-Glo luminescence, 72 h; at 10 µM; stronger effect = lower value. Background: ATP-based viability assays read luminescence as a measure of living cells.
A short description of experiment [3]: growth inhibitors of H69AR lung tumor, primary screen, human, duplicate replicates (AID 580;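 active = viability at or under a set limit in both replicates, limit being median viability minus 3 SD, cut at about 48% in these data, passing the limit was not always enough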;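 also: 100% = mean luminescence of untreated wells and 0% = no signal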). Conditions: H69AR lung tumor cells viability, ATP luminescence, 72 h; at 10 µM; stronger effect = lower value.
Experiment [4] in a line: reversal of MRP1-mediated doxorubicin resistance, pilot screen, H69AR cells, doxorubicin co-treatment (AID 601;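 active = viability loss from added drug above about 55%, and viability with drug at most 40%, in both replicates, limit read from the data, passing the limit was not always enough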). Conditions: CellTiter-Glo, 72 h, at 10 µM; for differential viability (reversal): stronger effect = higher value.
Experiment [5] in a line: 384-well plate pilot, post-Golgi transport modulator project, inhibition of yeast transport mutant growth (AID 636; in the data active = inhibition above about 31%). Conditions: absorbance 615 nm, about 18 h, stronger effect = higher value.
A short description of experiment [6]: growth suppression of yeast trafficking mutant, preliminary HTS, modulators of trafficking downstream of Golgi apparatus project, 1536-format plate, OD 615 nm (AID 637; in the data active = inhibition above about 30%). Conditions: yeast transport mutant growth, absorbance 615 nm, 18 h; stronger effect = higher value.
Experiment [7] is described as follows: OD615 S. cerevisiae growth inhibition, permissive medium, pilot counter-assay, permissive growth control for S. cerevisiae lifespan shortening project (AID 705;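 active = growth inhibition above 25% in both replicates, a cutoff set 3 SD above the mean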). Conditions: OD615, 24 h, at 10 µM, stronger effect = higher value.
A short description of experiment [8]: Restrictive medium S. cerevisiae growth inhibition, OD615, pilot screen of yeast lifespan reduction project, restrictive growth control (AID 706;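 active = growth inhibition above a set limit, 3 SD over mean compound inhibition, in both replicates, cut at about 43% in these data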;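 also: modified DeaD lifespan yeast strain shifted to restrictive glucose medium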). Conditions: OD615, 48 h, at 10 µM, stronger effect = higher value.
A short description of experiment [9]: viability gain of MRP-1-high H69AR cells under doxorubicin, pilot screen, MRP-1 activator project, CellTiter-Glo, duplicate (AID 807;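 active = viability increase at or above a cutoff of the median across tested compounds plus 3 SD, cut at about 8.5% in these data, passing the limit was not always enough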;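 also: compound pretreatment 18-22 h then 72 h combined with doxorubicin; 0% = doxorubicin alone and 100% = vehicle without doxorubicin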). Conditions: H69AR viability with doxorubicin, CellTiter-Glo luminescence; at 10 µM; stronger effect = higher value.
A short description of experiment [10]: growth suppression of beta-catenin knockout HCT116, pilot screen, human colon tumor cells (AID 823;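 active = cell viability at or below a set limit in both duplicate runs, the limit being the all-compound median minus 4 SD, cut at about 23% in these data, passing the limit was not always enough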;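 also: 0% = wells killed by 20 µM Hyamine and 100% = untreated DMSO cell wells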). Conditions: CellTiter-Glo, 60 h, at 10 µM, stronger effect = lower value.
Experiment [11] can be described thus: growth suppression of PTEN-deleted HCT116, pilot screen, cell-based, HCT116 clonal line, CellTiter-Glo (AID 824).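 Also: 0% = 20 µM Hyamine control and 100% = vehicle cell control.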 Conditions: 60 h, at 10 µM, stronger effect = lower value.
Experiment [12] can be described thus: inhibitors of the yeast RAM network, pilot screen, dse1pr::URA3 reporter, 5-FOA selection (AID 869;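 active = inhibition over a set limit, the all-compound mean plus 3 SD, in both replicate runs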;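 also: 0% = DMSO wells with no growth and 100% = 10 µM 1-NA-PP1 with full growth; RAM network block rescues cells from 5-FOA so hits raise OD615 growth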). Conditions: S. cerevisiae dse1pr::URA3 5-FOA growth, OD615, 2 d; at 10 µM; stronger effect = higher value; strain carries analog-sensitive mutant Cbk1 kinase.
Experiment [13] can be described thus: RAM signaling pathway blockade in yeast – S. cerevisiae, Pdr1DBD-CYC8 efflux-inhibited sensitized strain, primary screen (AID 1298;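 active = RAM network inhibition above 8.4% in each of two replicates, 3 SD over the compound average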;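 also: 0% = DMSO untreated cells without growth and 100% = 10 µM 1-NA-PP1 full growth; higher means more yeast growth rescued from 5-FOA killing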). Conditions: S. cerevisiae cbk1-as DSE1-URA3 strain, 5-FOA growth OD615, 2 d; at 50 µM; stronger effect = higher value.
Where [14] appears, read: H69AR cells + 2 uM doxorubicin, measured here: viability with 2 uM doxorubicin, stronger effect = lower value.
Setting [15] is: H69AR cells, compound alone cytotoxicity.

SMILES strings stand for the structures. Records with an inconclusive call do not appear. The source made the active and inactive calls.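 The calls were made as follows, unless noted: active = viability at or below 27.92% in each of two runs, the all-compound median minus 4 SD; inconclusive = no clear call, values can overlap the other calls; inactive = the rest.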

Usually viability stands for a read-out of living cells in per cent, often relative to untreated cells. For orientation: inhibition means the relative decrease from the control value, in per cent.

Regarding `O=C(CSc1nnnn1-c1ccccc1)Nc1ccc(Cl)cc1`, the viability in experiment [1] is 100% (inactive); in experiment [2] it was 99.1% (inactive); in experiment [3], 89.7% (inactive); in experiment [4] (setting [14]) it was 83.2%; in experiment [4] (setting [15]) it was 89.7%; in experiment [10], 74% (inactive). The viability in experiment [11] is 76.8% (inactive). The differential viability (reversal) in experiment [4] (H69AR cells + 2 uM doxorubicin) is 6.46% (inactive). Also, the inhibition is 2.13% (inactive) in experiment [5], 6% (inactive) in [6] and 3.12% (inactive) in [12]. For the same compound, the figures for the growth inhibition in experiment [7] and in experiment [8] were -4.88% (inactive) and 4.24% (inactive), respectively. Also, the viability increase in experiment [9] is -3.86% (inactive). In [13], the RAM network inhibition was 2.55% (inactive).
Regarding `COc1cc(C(=O)NCCc2ccc3c(c2)OCCO3)ccc1OCC(=O)N1CCOCC1`, the viability in experiment [1] is 100% (inactive); in experiment [2], 112% (inactive); in experiment [3], 93.3% (inactive); in experiment [4] (setting [14]) it was 92%; in experiment [4] (setting [15]) it was 93.3%; in experiment [10] it was 97.6% (inactive). The viability in [11] is 96.3% (inactive). Moreover, the differential viability (reversal) in [4] (H69AR cells + 2 uM doxorubicin) was 1.3% (inactive). The inhibition is -5.95% (inactive) in experiment [5], -6.55% (inactive) in experiment [6] and 1.68% (inactive) in experiment [12]. For the same compound, the growth inhibition in [7] was -14.7% (inactive); in experiment [8] it was -16% (inactive). Further, in experiment [9], the viability increase was -2.17% (inactive). The RAM network inhibition in experiment [13] is 1.5% (inactive).
Consider `OC(CNCCc1ccccc1)c1ccccc1` (stereo not given), for which the viability in [1] was 101% (inactive); in experiment [2] it was 101% (inactive); in [3], 91.2% (inactive); in experiment [4] (setting [14]) it was 81.4%; in experiment [4] (setting [15]), 91.2%; in experiment [10] it was 95.4% (inactive). In addition, the viability in [11] is 94.1% (inactive). For the same compound, the differential viability (reversal) in experiment [4] (H69AR cells + 2 uM doxorubicin) is 9.8% (inactive). The inhibition in experiment [5] was -5.07% (inactive); in [6], 2.36% (inactive); in experiment [12], 0.865% (inactive). Also, the figures for the growth inhibition in experiment [7] and in experiment [8] were -6.34% (inactive) and -6.08% (inactive), respectively. In experiment [9], the viability increase is -0.36% (inactive). The RAM network inhibition in [13] is 0.66% (inactive).
For the compound `O=C(CN1CCN(Cc2ccccc2)CC1)NCC1COc2ccccc2O1` (stereo not given), the viability in experiment [1] is 108% (inactive); in experiment [2], 110% (inactive); in experiment [3] it was 93.2% (inactive); in [4] (setting [14]), 86.6%; in experiment [4] (setting [15]) it was 93.2%; in experiment [10] it was 93.6% (inactive). For the same compound, in experiment [11], the viability is 96.9% (inactive). For the same compound, in experiment [4] (H69AR cells + 2 uM doxorubicin), the differential viability (reversal) was 6.56% (inactive). Also, the inhibition in experiment [5] was -2.53% (inactive); in [6], -4.73% (inactive); in experiment [12] it was -0.145% (inactive). The growth inhibition in [7] is -1.31% (inactive); in experiment [8] it was -5.58% (inactive). Also, the viability increase in experiment [9] was -1.29% (inactive). Also, the RAM network inhibition in experiment [13] is 2.61% (inactive).
`C#CCOC(=O)C1C2C=CC(C2)C1C(=O)O` (stereo not given): the viability in [1] is 86% (inactive); in experiment [2] it was 109% (inactive); in [3], 93.6% (inactive); in experiment [4] (setting [14]), 81.7%; in experiment [4] (setting [15]), 93.6%; in experiment [10] it was 103% (inactive). In [11], the viability is 96.8% (inactive). In addition, the differential viability (reversal) in experiment [4] (H69AR cells + 2 uM doxorubicin) is 11.9% (inactive). The results for the inhibition in experiment [5], in [6] and in [12] were -6.27% (inactive), 1.45% (inactive) and -0.215% (inactive), respectively. The growth inhibition in experiment [7] is 2.87% (inactive); in experiment [8], -1.21% (inactive). Also, in [9], the viability increase is 0.51% (inactive). The RAM network inhibition in experiment [13] is 2.5% (inactive).
Turning to `Clc1cccc(-c2nnc(-c3ccccc3)o2)c1`, the viability was 57% (inactive) in experiment [1]; 78.7% (inactive) in [2]; 76.7% (inactive) in experiment [3]; 80.7% in [4] (setting [14]); 76.7% in experiment [4] (setting [15]); 4.61% (active) in [10]. Also, in experiment [11], the viability is 21.4% (active). In addition, the differential viability (reversal) in experiment [4] (H69AR cells + 2 uM doxorubicin) was -4.06% (inactive). Further, the inhibition in experiment [5] is -8.92% (inactive); in experiment [6] it was 0.82% (inactive); in [12], 1.33% (inactive). Also, the growth inhibition in experiment [7] was 8.84% (inactive); in [8], 3.85% (inactive). For the same compound, the viability increase in experiment [9] was -6.09% (inactive). Moreover, the RAM network inhibition in [13] is 0.25% (inactive).
For the compound `CC1=C(C(=O)OC2CCCCCC2)C(c2ccc(C)o2)C2=C(CCCC2=O)N1` (stereo not given), the viability was 124% (inactive) in [1]; 102% (inactive) in [2]; 97.2% (inactive) in [3]; 101% in experiment [4] (setting [14]); 97.2% in [4] (setting [15]); 70.8% (inactive) in experiment [10]. Also, in experiment [11], the viability is 78.8% (inactive). Besides, the differential viability (reversal) in experiment [4] (H69AR cells + 2 uM doxorubicin) is -3.5% (inactive). For the same compound, the values for the inhibition in experiment [5], in [6] and in [12] were -1.49% (inactive), 2.38% (inactive) and 1.77% (inactive), respectively. Moreover, the figures for the growth inhibition in experiment [7] and in [8] were -11.2% (inactive) and -22.5% (inactive), respectively. The viability increase in experiment [9] is -2% (inactive). Moreover, the RAM network inhibition in [13] is 1.63% (inactive).
Regarding `COCc1cc(C)nc(Nc2ccc(C)cc2C)c1C#N`, the viability in experiment [1] was 70% (inactive); in experiment [2] it was 84.8% (inactive); in experiment [3], 104% (inactive); in experiment [4] (setting [14]), 95.1%; in [4] (setting [15]) it was 104%; in experiment [10], 97.2% (inactive). Besides, the viability in [11] was 90.6% (inactive). Also, in experiment [4] (H69AR cells + 2 uM doxorubicin), the differential viability (reversal) was 9.25% (inactive). The inhibition is -2.43% (inactive) in experiment [5], 2.46% (inactive) in experiment [6] and 1.15% (inactive) in experiment [12]. In addition, the growth inhibition in experiment [7] was -9.57% (inactive); in experiment [8], -2.85% (inactive). Besides, the viability increase in experiment [9] is -4.12% (inactive). Further, the RAM network inhibition in experiment [13] is 0.15% (inactive).
Regarding `CCOC(=O)Nc1c(O)ccc2oc(C)c(-c3ccccc3)c12`, the viability was 102% (inactive) in experiment [1]; 68.7% (inactive) in [2]; 99.8% (inactive) in experiment [3]; 99.8% in [4] (setting [14]); 99.8% in [4] (setting [15]); 79.4% (inactive) in [10]. For the same compound, the viability in experiment [11] is 80.9% (inactive). Moreover, the differential viability (reversal) in [4] (H69AR cells + 2 uM doxorubicin) is 0.02% (inactive). The values for the inhibition in experiment [5], in experiment [6] and in [12] were 0.26% (inactive), 15.3% (inactive) and 1.51% (inactive), respectively. The values for the growth inhibition in experiment [7] and in [8] were -15.4% (inactive) and -6.34% (inactive), respectively. Moreover, in experiment [9], the viability increase is -2.89% (inactive). Also, in [13], the RAM network inhibition is 3.9% (inactive).
Turning to `CCOC(=O)C1=C(CS(=O)(=O)c2ccc(F)c(C)c2)NC(=O)NC1c1ccc(O)c(O)c1` (stereo not given), the viability in [1] is 112% (inactive); in experiment [2], 85.2% (inactive); in experiment [3], 92.6% (inactive); in experiment [4] (setting [14]), 83.4%; in [4] (setting [15]) it was 92.6%; in [10] it was 99.1% (inactive). In addition, in experiment [11], the viability was 94.8% (inactive). The differential viability (reversal) in experiment [4] (H69AR cells + 2 uM doxorubicin) is 9.16% (inactive). The inhibition in experiment [5] was -4.13% (inactive); in [6], -7.54% (inactive); in experiment [12] it was -0.51% (inactive). Further, the figures for the growth inhibition in experiment [7] and in experiment [8] were 0.775% (inactive) and -9.4% (inactive), respectively. Also, in experiment [9], the viability increase was -1.64% (inactive). Moreover, in experiment [13], the RAM network inhibition was 1.66% (inactive).
For `COC(=O)c1ccc(NC(=O)C2C3CCC(C3)C2C(=O)O)cc1` (stereo not given), the viability is 96% (inactive) in experiment [1]; 113% (inactive) in experiment [2]; 90.4% (inactive) in experiment [3]; 90% in experiment [4] (setting [14]); 90.4% in experiment [4] (setting [15]); 93.7% (inactive) in [10]. In addition, in [11], the viability is 93.6% (inactive). In addition, the differential viability (reversal) in experiment [4] (H69AR cells + 2 uM doxorubicin) is 0.415% (inactive). The inhibition in experiment [5] is 2.13% (inactive); in [6], 6.55% (inactive); in experiment [12], 1.04% (inactive). In addition, the figures for the growth inhibition in experiment [7] and in experiment [8] were 10.2% (inactive) and 1.67% (inactive), respectively. The viability increase in experiment [9] is -2.31% (inactive). In addition, in experiment [13], the RAM network inhibition was 1.43% (inactive).

The record behind these values is PubChem BioAssay.
